Assay [1] in a line: qHTS assay to identify small molecule agonists of the androgen receptor (AR) signaling pathway in the presence of an antagonist - cell viability counter screen (AID 1259379). Further: nearly all actives have a fitted effect of over 25% in size. Further: potency means the concentration at half of the fitted maximal effect. The method, boiled down: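 MDA-kb2 cells (MMTV-luciferase, AR/GR), 3,000/well, 5 h attachment, then 3.0 µM nilutamide (final) and compounds at 15 concentrations. Viability by CellTiter-Fluor fluorescence after 16 h at 37 °C, 0% CO2, in the reporter wells.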

Assay [2] can be described thus: qHTS assay to identify small molecule agonists of the estrogen receptor beta (ER-beta) signaling pathway - cell viability counter screen (AID 1259380). Further: nearly all actives have a fitted effect of over 30% in size. Further: potency means the concentration at half of the fitted maximal effect. The method, boiled down: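 ER-beta-UAS-bla HEK293T cells in medium with 2% charcoal-stripped FBS, pre-incubated 6 hr, then treated 16 hr at 37C. Cytotoxicity read in the same wells by CellTiter-Glo luminescence after 30 min at room temperature.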
On the technique in general: qHTS replaces the single test concentration by a dilution series.

Assay [3] can be described thus: qHTS assay to identify small molecule antagonists of the estrogen receptor beta (ER-beta) signaling pathway - cell viability counter screen (AID 1259382). Further: nearly all actives have a fitted effect of over 55% in size. Further: potency means the concentration at half of the fitted maximal effect. The method, boiled down: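 ER-beta-UAS-bla HEK293T cells in 2% charcoal-stripped FBS medium, treated with compound plus 1 nM 17-beta-estradiol for 16 h at 37C. Viability read by CellTiter-Glo luminescence after 30 min at room temperature in the same wells.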

A short description of assay [4]: qHTS assay to identify small molecule agonists or antagonists of the thyroid stimulating hormone receptor (TSHR) signaling pathway - wild type cell line counter screen (AID 1259384; calls by dose curve). The method, boiled down:
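Wild-type HEK293 cells were plated 18 h at 37 C/5% CO2, pin-dosed with compound plus Ro20-1724 medium, held 30 min at room temperature, then given cAMP-d2 and anti-cAMP-cryptate; fluorescence was read after 1 h. Fifteen concentrations, triplicate.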

The target in assay [5] is Thyrotropin receptor (Homo sapiens) (UniProt P16473). Briefly: qHTS assay to identify small molecule antagonists of the thyroid stimulating hormone receptor (TSHR) signaling pathway (AID 1259385; calls by dose curve; further: nearly all actives have a fitted effect of over 20% in size). The method, boiled down: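 TSHR-HEK293 cells were plated and held 18 h at 37C/5% CO2, then given compound plus Ro20-1724 and stimulated with TSH at 1.5 ng/mL final. After 30 min at room temperature, cAMP was detected with cAMP-d2/anti-cAMP-cryptate (1 h) by fluorescence.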
Chain of Thyrotropin receptor (Homo sapiens) (P16473 whole entry, looked up): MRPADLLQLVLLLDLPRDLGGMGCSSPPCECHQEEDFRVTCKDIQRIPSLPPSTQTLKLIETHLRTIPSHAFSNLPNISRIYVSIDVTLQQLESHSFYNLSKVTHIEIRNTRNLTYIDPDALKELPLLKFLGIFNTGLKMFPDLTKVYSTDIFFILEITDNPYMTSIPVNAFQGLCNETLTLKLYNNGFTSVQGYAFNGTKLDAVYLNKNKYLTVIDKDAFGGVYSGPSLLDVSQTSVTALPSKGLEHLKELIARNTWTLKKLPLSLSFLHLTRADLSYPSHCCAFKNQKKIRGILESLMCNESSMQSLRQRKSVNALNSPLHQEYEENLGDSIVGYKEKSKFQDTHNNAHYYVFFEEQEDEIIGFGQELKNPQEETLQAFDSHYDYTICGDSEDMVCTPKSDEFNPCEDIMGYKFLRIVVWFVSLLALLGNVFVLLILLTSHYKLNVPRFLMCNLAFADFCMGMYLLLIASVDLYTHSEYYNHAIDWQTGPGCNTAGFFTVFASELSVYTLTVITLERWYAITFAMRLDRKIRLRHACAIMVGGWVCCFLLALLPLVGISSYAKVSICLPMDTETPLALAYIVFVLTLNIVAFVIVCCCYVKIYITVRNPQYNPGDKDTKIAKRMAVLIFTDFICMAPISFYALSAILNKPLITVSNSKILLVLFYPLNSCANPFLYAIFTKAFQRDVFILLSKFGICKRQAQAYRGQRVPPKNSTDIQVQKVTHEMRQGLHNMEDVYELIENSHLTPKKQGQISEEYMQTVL

A short description of assay [6]: qHTS assay to identify small molecule agonists of the estrogen receptor alpha (ER-alpha) signaling pathway in the presence of an antagonist - cell viability counter screen (AID 1259386).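 Further: cells exposed to compounds for 22 h at 37 °C before the viability read; nearly all actives have a fitted effect of over 30% in size.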 Further: potency means the concentration at half of the fitted maximal effect. The method, boiled down: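 Cell viability in VM7Luc4E2 cells (endogenous full-length ER-alpha) measured by CellTiter-Fluor fluorescence in the same wells as the luciferase screen. Cells pre-cultured 5 days in charcoal-stripped serum, then treated 22 h with compounds at 15 concentrations plus 10.0nM ICI-182,780.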

Assay [7] addresses Progesterone receptor (Homo sapiens) (UniProt P06401). Briefly: qHTS assay to identify small molecule agonists of the progesterone receptor (PR) signaling pathway (AID 1346784; calls by dose curve; further: nearly all actives have a fitted effect of over 30% in size). The method, boiled down: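 PR-UAS-bla HEK 293T cells carrying a UAS-driven beta-lactamase reporter were seeded in medium with 2% charcoal-stripped FBS, preincubated 6 hr at 37C, then exposed to compounds in DMSO for 16 hr; agonism was read by LiveBLAzer B/G FRET fluorescence.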

Assay [8] shares this target. Kind of assay: qHTS assay to identify small molecule antagonists of the progesterone receptor (PR) signaling pathway (AID 1346795; active means well fitted inhibition curve with a large enough effect in the signal ratio in the repeat runs, not every such curve was filed as active; the % refers to the signal ratio; further: potency means the concentration at half of the fitted maximal effect). The method, boiled down:
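PR-UAS-bla HEK293T cells carrying a UAS-driven beta-lactamase reporter were plated in medium with 2% charcoal-stripped FBS and rested 6 hr at 37C. Compounds were added with 1 nM R5020 (final) for 16 hr, then FRET substrate loaded 2 hr at room temperature.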

A short description of assay [9]: qHTS assay to identify small molecule antagonists of the progesterone receptor (PR) signaling pathway - cell viability counter screen (AID 1346798). Further: nearly all actives have a fitted effect of over 50% in size. Further: potency means the concentration at half of the fitted maximal effect. The method, boiled down:
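PR-UAS-bla HEK293T cells in medium with 2% charcoal-stripped FBS were treated with compounds plus R5020 for 16 hr at 37C. Cell viability was then read by CellTiter-Glo luminescence after 30 min at room temperature in the same wells.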

Assay [10] in a line: qHTS assay to identify small molecule agonists of the progesterone receptor (PR) signaling pathway - cell viability counter screen (AID 1346799; calls by dose curve; further: nearly all actives have a fitted effect of over 45% in size; further: potency means the concentration at half of the fitted maximal effect). The method, boiled down:
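PR-UAS-bla HEK293T cells, 3,000 per well in medium with 2% charcoal-stripped FBS, were preincubated 6 hr at 37C, then exposed to compounds for 16 hr; viability was read as CellTiter-Glo luminescence after 30 min at room temperature.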

Assay [11] is described as follows: qHTS assay to identify small molecule antagonists of the TGF-beta/Smad signaling pathway - cell viability counter screen (AID 1346824). Further: nearly all actives have a fitted effect of over 50% in size. The method, boiled down:
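SBE-bla HEK 293T cells were plated overnight at 37 C, then given compounds in DMSO plus TGF-beta1 (added as 0.25 ng/mL solution) for 5 hr. After the bla read, CellTiter-Glo was added to the same wells and luminescence read after 30 min at room temperature.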

Assay [12] can be described thus: qHTS assay to identify small molecule agonists of the TGF-beta/Smad signaling pathway - cell viability counter screen (AID 1346829). Further: top concentration of the series differs between compounds; nearly all actives have a fitted effect of over 45% in size. The method, boiled down: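 Compound-treated SBE-bla HEK 293T cells (5 hr, 37 C) were assessed for viability with CellTiter-Glo in parallel with the reporter read.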
A short description of assay [13]: qHTS assay to identify small molecule agonists of the TGF-beta/Smad signaling pathway (AID 1346859; active means well fitted activation curve with a large enough effect in the signal ratio in the repeat runs, not every such curve was filed as active; the % refers to the signal ratio; further: series mostly up to about 77 µM). The method, boiled down: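 HEK 293T cells stably carrying a beta-lactamase reporter driven by the Smad binding element were seeded overnight, exposed to DMSO-dissolved compounds for 5 hr at 37 C, 5% CO2, then loaded with FRET substrate for 2 hr at room temperature.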

Assay [14] concerns the target Thyrotropin-releasing hormone receptor (Homo sapiens) (UniProt P34981). Kind of assay: qHTS assay to identify small molecule antagonists of the thyrotropin-releasing hormone receptor (TRHR) signaling pathway (AID 1346877; active means well fitted inhibition curve with a large enough effect in the repeat runs, not every such curve was filed as active; further: series mostly up to about 51 µM). The method, boiled down: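 TRHR-expressing HEK293 cells loaded with calcium dye for 2 h at 37 C; compounds pre-incubated 5 min at room temperature before TRH challenge at 1 nM final. Intracellular calcium fluorescence read kinetically for 3 min; 15 concentrations in triplicate.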

Assay [15] has the same target. Kind of assay: qHTS assay to identify small molecule agonists of the thyrotropin-releasing hormone receptor (TRHR) signaling pathway (AID 1346891; calls by dose curve; further: series mostly up to about 58 µM). The method, boiled down: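 TRHR-expressing HEK293 cells were plated 18 h at 37 °C/5% CO2, loaded with calcium dye 2 h at 37 °C, then given compound in DMSO; fluorescence was read kinetically for 3 min at 1 s intervals.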

The target of assay [16] is Estrogen receptor (Homo sapiens) (UniProt P03372). Briefly: qHTS assay to identify small molecule agonists of the estrogen receptor alpha (ER-alpha) signaling pathway in the presence of an antagonist (AID 1259383; calls by dose curve; further: top concentration of the series differs between compounds; nearly all actives have a fitted effect of over 15% in size). The method, boiled down: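 VM7Luc4E2 cells express endogenous full-length ER-alpha with an ERE-luciferase reporter and were hormone-deprived for 5 days. Compounds at 15 concentrations were added with 10.0nM ICI-182,780 for 22hr at 37C. Luminescence was read with ONE-Glo.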
Chain of Estrogen receptor (Homo sapiens) (P03372 whole entry, looked up): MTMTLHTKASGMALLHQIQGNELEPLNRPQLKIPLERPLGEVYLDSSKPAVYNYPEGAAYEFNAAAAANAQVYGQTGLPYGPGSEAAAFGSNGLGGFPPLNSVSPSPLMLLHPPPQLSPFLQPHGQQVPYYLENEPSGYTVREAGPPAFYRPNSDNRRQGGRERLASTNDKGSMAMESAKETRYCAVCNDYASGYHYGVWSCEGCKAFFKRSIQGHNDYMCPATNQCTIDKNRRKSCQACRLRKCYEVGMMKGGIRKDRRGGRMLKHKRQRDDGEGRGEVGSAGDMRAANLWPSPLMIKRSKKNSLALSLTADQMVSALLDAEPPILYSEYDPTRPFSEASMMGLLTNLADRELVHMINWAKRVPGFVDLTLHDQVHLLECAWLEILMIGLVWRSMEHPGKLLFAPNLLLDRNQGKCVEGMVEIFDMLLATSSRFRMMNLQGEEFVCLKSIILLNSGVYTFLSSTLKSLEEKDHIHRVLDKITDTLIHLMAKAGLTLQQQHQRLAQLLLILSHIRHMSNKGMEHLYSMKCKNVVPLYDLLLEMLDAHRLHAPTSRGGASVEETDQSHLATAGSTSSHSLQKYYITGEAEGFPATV

In assay [17] the target is Estrogen receptor beta (Homo sapiens) (UniProt Q92731). Briefly: qHTS assay to identify small molecule antagonists of the estrogen receptor beta (ER-beta) signaling pathway (AID 1259378; active means well fitted inhibition curve with a large enough effect in the signal ratio in the repeat runs, not every such curve was filed as active; the % refers to the signal ratio). The method, boiled down:
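ER-beta-UAS-bla HEK293T (GripTite) cells in 2% charcoal-stripped FBS medium were preincubated 6 hr at 37C, dosed with compound, then stimulated with 1 nM E2 (final) for 16 hr; beta-lactamase reporter read by B/G FRET fluorescence after 2 hr substrate loading.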

The structures appear in SMILES notation. Results filed as inconclusive are left out. Calls of active or inactive are those of the source. Unless noted, the call rests on the fitted dose curve; in most records, active means well fitted curve in the direction sought with a large enough effect in the repeat runs; inconclusive means weak or mixed curves; inactive means no such curve, though single readings can be large; an effect the other way counts as inactive or inconclusive.

Chain of Progesterone receptor (Homo sapiens) (P06401 whole entry, looked up): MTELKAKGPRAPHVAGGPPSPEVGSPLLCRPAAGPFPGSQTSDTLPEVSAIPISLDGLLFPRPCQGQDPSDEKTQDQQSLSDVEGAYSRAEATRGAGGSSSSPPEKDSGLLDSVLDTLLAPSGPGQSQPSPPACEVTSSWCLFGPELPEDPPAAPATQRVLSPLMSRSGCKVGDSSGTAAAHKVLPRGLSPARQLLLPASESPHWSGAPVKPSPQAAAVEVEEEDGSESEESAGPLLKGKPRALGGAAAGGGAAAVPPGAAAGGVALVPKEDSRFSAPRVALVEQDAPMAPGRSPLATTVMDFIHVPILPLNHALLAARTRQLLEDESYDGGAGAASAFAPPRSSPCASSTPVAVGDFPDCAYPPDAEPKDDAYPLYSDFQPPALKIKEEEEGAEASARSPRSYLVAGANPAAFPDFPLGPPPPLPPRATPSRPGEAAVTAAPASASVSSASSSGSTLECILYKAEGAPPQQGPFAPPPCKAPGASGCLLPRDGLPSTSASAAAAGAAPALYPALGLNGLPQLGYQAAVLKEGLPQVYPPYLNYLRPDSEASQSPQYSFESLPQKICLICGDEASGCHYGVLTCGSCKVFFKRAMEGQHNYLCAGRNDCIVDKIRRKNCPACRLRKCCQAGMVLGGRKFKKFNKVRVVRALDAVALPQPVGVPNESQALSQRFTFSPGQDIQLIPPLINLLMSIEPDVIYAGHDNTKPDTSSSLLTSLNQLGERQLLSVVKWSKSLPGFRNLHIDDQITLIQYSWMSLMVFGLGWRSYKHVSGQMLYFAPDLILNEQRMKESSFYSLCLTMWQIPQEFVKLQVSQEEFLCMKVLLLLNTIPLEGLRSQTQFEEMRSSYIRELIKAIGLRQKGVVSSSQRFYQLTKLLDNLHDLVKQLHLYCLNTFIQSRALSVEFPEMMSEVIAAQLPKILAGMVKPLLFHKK
Chain of Thyrotropin-releasing hormone receptor (Homo sapiens) (P34981 whole entry, looked up): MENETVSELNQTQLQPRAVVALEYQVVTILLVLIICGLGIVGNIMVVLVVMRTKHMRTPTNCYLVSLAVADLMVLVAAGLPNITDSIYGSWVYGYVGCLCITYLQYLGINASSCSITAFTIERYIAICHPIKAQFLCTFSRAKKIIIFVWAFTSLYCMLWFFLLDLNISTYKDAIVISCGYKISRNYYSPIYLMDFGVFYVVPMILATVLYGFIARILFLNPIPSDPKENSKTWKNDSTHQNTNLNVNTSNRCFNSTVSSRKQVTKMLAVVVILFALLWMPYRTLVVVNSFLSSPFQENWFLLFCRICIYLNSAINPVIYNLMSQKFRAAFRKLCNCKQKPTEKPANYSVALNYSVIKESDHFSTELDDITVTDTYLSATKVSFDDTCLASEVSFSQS
Chain of Estrogen receptor beta (Homo sapiens) (Q92731 whole entry, looked up): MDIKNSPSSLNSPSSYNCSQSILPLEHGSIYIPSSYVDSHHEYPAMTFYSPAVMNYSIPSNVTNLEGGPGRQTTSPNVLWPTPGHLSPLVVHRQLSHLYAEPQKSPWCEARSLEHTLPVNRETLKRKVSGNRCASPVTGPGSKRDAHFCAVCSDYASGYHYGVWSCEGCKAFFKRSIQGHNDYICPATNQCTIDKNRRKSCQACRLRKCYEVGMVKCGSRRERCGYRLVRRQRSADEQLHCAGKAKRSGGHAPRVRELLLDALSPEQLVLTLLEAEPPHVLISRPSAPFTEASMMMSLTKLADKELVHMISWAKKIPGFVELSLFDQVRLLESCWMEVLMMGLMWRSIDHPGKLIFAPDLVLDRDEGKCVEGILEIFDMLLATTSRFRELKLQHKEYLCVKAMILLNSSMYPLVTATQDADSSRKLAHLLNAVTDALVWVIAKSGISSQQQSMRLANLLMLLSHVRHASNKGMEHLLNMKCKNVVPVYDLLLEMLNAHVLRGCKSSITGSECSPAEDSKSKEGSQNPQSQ

For the compound `CCOc1ccc(N=Nc2ccc(/C=C/c3ccc(N=Nc4ccc(OCC)cc4)cc3S(=O)(=O)O)c(S(=O)(=O)O)c2)cc1`, the Potency in [1] was 21.4 µM (active); in assay [6], 38 µM (active). The Potency result in assay [2], in assay [3], in assay [4], in assay [5], in [7] and in assay [8] was “inactive” throughout. For the same compound, the Potency result in [9], in assay [10], in assay [11], in assay [13] and in assay [15] was “inactive” throughout. Also, the call in assay [12] and in assay [14] was inactive.
Consider `CN(C)C(=O)NC1(c2ccccc2)CCN(CC[C@@]2(c3ccc(F)c(F)c3)CN(C(=O)c3ccccc3)CCO2)CC1`, for which the Potency result in assay [1], in assay [4], in assay [5], in assay [6], in assay [7] and in assay [8] was “inactive” each time. Further, the Potency result in assay [10], in assay [11], in [13] and in [15] was “inactive” each time. The Potency in assay [2] was 71.4 µM (active). Moreover, in [14], the outcome was inactive.
For `O=C(O)c1ccc(-n2nc(-c3ccccc3O)nc2-c2ccccc2O)cc1`, the Potency result in [1], in assay [2], in [3], in assay [16], in [6] and in [7] was “inactive” throughout. The Potency entry in [9], in [10], in assay [11], in assay [13] and in assay [15] was “inactive” each time. Moreover, in [8], the Potency was 6.68 µM (active). Also, the call in assay [12] and in assay [14] was inactive.
Regarding `Cc1ccc(N=Nc2c(O)c(C(=O)O)cc3ccccc23)c(S(=O)(=O)O)c1`, the Potency result in assay [17], in assay [2], in assay [3], in assay [4], in assay [5] and in [7] was “inactive” each time. In addition, the Potency result in [8], in assay [9], in assay [10], in assay [11], in assay [13] and in assay [15] was “inactive” each time. The Potency in assay [1] and in [6] was 23.6 µM (active) in each case. For the same compound, the outcome in assay [12] was inactive.
For `Nc1ccc([N+](=O)[O-])c(C(F)(F)F)c1`, the Potency result in [17], in assay [1], in [2], in assay [3], in assay [16] and in assay [4] was “inactive” in each case. In addition, the Potency result in assay [5], in assay [7], in [9], in [11], in [13] and in [15] was “inactive” in each case. The call in assay [12] and in [14] was inactive.
On to `CCN(CC)CCNc1ccc(CNC=O)c2sc3ccc(OC)cc3c(=O)c12`, for which the Potency in assay [2] is 8.63 µM (active); in assay [3], 8.63 µM (active); in assay [6] it was 13.7 µM (active); in assay [8], 43.3 µM (active); in [9], 24.3 µM (active); in assay [10], 27.3 µM (active). The Potency entry in assay [16], in assay [7], in [11], in assay [13] and in [15] was “inactive” in each case. In addition, the compound was classed as inactive in assay [12] and in assay [14].

(Values after PubChem BioAssay (Tox21).)
